Experimental findings from PubChem BioAssay (NCATS) are described below.

Values joined by “and” are separate entries in the source; they are usually repeats but may differ in a detail not shown here. Equal entries are not always repeated. A number with no mark means an inactive call. Records with an inconclusive call do not appear. Active and inactive are the calls of the source. Unless noted, calls follow the shape of the dose curve; as a rule, active = well fitted curve in the direction sought with a large enough effect; inconclusive = small, poorly fitted or top-dose-only effect, or another doubt; inactive = no such curve, though single readings can be large; an effect the other way counts as inactive or inconclusive.

A short description of assay [1]: qHTS assay for environmental chemicals that activate the Aryl hydrocarbon Receptor (AhR) signaling pathway (AID 651777). Also: % of control where 0% means no effect; nearly all actives have a fitted effect of over 15% in size. To be noted: 1A2-DRE human hepatoma cells, luciferase, 24 h; hits give high values. Summed up:
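Luminescence read-out: One-Glo added for 30 min at RT after 24 hr compound treatment (37 C, 5% CO2) of human hepatoma cells expressing a DRE/CYP1A2 promoter–luciferase reporter; increased signal indicates AhR activation.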
For orientation: qHTS replaces the single test concentration by a dilution series.

Assay [2] has as its target Peroxisome proliferator-activated receptor alpha (Homo sapiens) (UniProt Q07869). Nature of the assay: qHTS assay for small molecule agonists of the peroxisome proliferator-activated receptor alpha (PPARalpha) signaling pathway (AID 651778). Also: % of control where 0% means no effect. To be noted: PathHunter PPARalpha complementation, chemiluminescence, 6 h; max response: hits give high values. Summed up: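 Cells plated at 2,000/well and held overnight at 37 C, 5% CO2, then compound added by pin tool for 6 hr; after PathHunter detection reagent and 60 min at room temperature, chemiluminescence from enzyme complementation was read.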

A short description of assay [3]: qHTS assay for small molecule agonists of the antioxidant response element (ARE) signaling pathway measured by Nrf2-dependant transcriptional activity (AID 720636; active = well fitted curve in the direction sought with a large enough effect in the repeat runs; an effect the other way counts as inactive or inconclusive;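 also: HepG2 cells with an ARE-driven luciferase reporter; % of control where 0% means no effect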). Summed up: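 HepG2 ARE-luc reporter line, 1% dialyzed FBS; 6 hr attachment at 37 C, compound pinned in, 16 hr at 37 C/5% CO2; ONE-Glo, 30 min RT, luminescence read.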
Assay [4] can be described thus: qHTS Assay for Identifying Gametocytocidal Compounds (AID 743244).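 Also: % is scaled to controls: 0 for no effect and ±100 for the full control effect; actives lower the fluorescent signal which means gametocytes are killed.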 To be noted: P. falciparum 3D7 stage III-V gametocytes, alamarBlue, 72 h; max response: hits give low values. The gist of the method:
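Using 20,000 stage III–V 3D7 gametocytes per well, compounds were incubated 72 h under 37 °C/5% CO2. Viability was then assessed by 24 h alamarBlue reduction, measured fluorometrically at 525/598 nm.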

Assay [5] deals with Tyrosine-protein kinase Yes (Homo sapiens) (UniProt P07947). Nature of the assay: qHTS for small molecule inhibitors of Yes1 kinase: Primary Screen (AID 686947).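 Also: plate controls were DMSO with enzyme for no effect and no-enzyme DMSO wells for full effect; nearly all actives have a fitted effect of over 60% in size.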 The gist of the method: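 ADP-Glo luminescence readout; final 4 nM Yes1, 0.1 mM ATP, 0.3 mg/mL poly(E4Y), Tris pH 7.5, MgCl2, DTT, Brij-35. 20 min compound preincubation, 60 min reaction at RT. Normalized to DMSO wells with and without enzyme.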

A short description of assay [6]: qHTS for small molecule inhibitors of Yes1 kinase: Counter Assay (AID 686950).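 Also: no kinase present so only ADP-Glo detection of a fixed ADP amount is tested; luminescence from ADP-Glo reporting ADP in a fixed ATP and ADP mixture; series mostly up to about 77 µM; 0% = DMSO wells with ATP plus ADP and -100% = ATP-only wells without ADP.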 The gist of the method: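 Enzyme-free ADP-Glo interference check: compounds were preincubated 20 min in buffer, then an ATP/ADP mix (0.08 mM ATP, 0.02 mM ADP final) was added for 60 min at room temperature before two-step ADP-Glo luminescence detection.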
Assay [7] can be described thus: qHTS assay for small molecule disruptors of the mitochondrial membrane potential - 5 hr assay (AID 651755; calls by dose curve; also: % is scaled to controls: 0 for no effect and ±100 for the full control effect; nearly all actives have a fitted effect of over 40% in size). The gist of the method:
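HepG2 cells, attached overnight at 37C, were exposed to compound or DMSO for 5 hr at 37C, 5% CO2. Mito-MPS dye was then added for 30 min, and fluorescence read at 490/535 nm (monomers) and 540/590 nm (aggregates).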

Assay [8] has as its target Tumor necrosis factor (Homo sapiens) (UniProt P01375). Nature of the assay: qHTS assay to identify small molecules that stimulate Tumor Necrosis Factor-alpha (TNF-alpha) secretion (AID 651757; active = well fitted curve in the direction sought with a large enough effect in the signal ratio; the % refers to the signal ratio; also: 0% is about no effect). The gist of the method: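 THP-1 cells were exposed to compounds for 17 hrs at 37 C, after which secreted TNF-alpha was measured by homogeneous HTRF (TR-FRET) using cryptate- and XL665-labeled anti-TNF-alpha antibodies, read after 3 hr at room temperature.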

In assay [9] the target is Nuclear receptor ROR-gamma (Homo sapiens) (UniProt P51449). As to the kind of experiment: qHTS assay for small molecule antagonists of the retinoid-related orphan receptor gamma (ROR-gamma) signaling pathway (AID 651802). Also: potency is read from the fitted curve at half-maximal effect; nearly all actives have a fitted effect of over 60% in size. The gist of the method: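 CHO cells carrying TET-inducible ROR-gamma and an ROR response element–luciferase reporter were exposed to compound, then induced with doxycycline. After 16hr at 37C, luminescence was read; lower signal indicates antagonism.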

In assay [10] the target is Arylsulfatase A (Homo sapiens) (UniProt P15289). As to the kind of experiment: qHTS screen for enhancers of Arylsulfatase A (ASA1): LOPAC Validation Assay (AID 720538). Also: 0% is about no effect. To be noted: outcome: dose series up to 57.5 µM. The gist of the method: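 MLD patient fibroblasts (SV40, ASA-I179S), 1536-well; adhere 6 hrs; cpd 48h, 37 degree C, 5% CO2; pNCS 0.5mM final in lysis buffer, 14h RT; stop 1N NaOH final; fluor. Ex525/Em598.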

Assay [11] in a line: qHTS for compounds that reverse cellular toxicity of Amyloid beta (A-beta) peptide in yeast: LOPAC Validation Assay (AID 720559).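 Also: plate controls were DMSO for no effect and equimolar ferric chloride plus clioquinol rescue for full effect.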 Summed up: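 Medium dispensed, compounds pinned, A-beta yeast suspension added; plates held at 30 C for 48 hr; absorbance measured at 600 nm to gauge growth; values scaled between DMSO and FeCl3/clioquinol (equimolar) controls.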
The nature of assay [12]: qHTS for Activators of Parkin Expression: LOPAC Validation Assay (NLuc Reporter) (AID 720572). The gist of the method: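 Neuronal line stably carrying a FLuc/NLuc coincidence reporter under the Parkin promoter, seeded 24 h, then dosed in 7-point series for 24 h at 37 C. NLuc luminescence read after FLuc; normalized to DMSO and positive control (100%).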
Assay [13] is described as follows: qHTS for Activators of Parkin Expression: LOPAC Validation Assay (FLuc Reporter) (AID 720573). The gist of the method:
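Cells seeded, 24 h; compounds pinned, 7-pt dose response; 24 h at 37 C/5% CO2; volume reduced; FLuc reagent 10 min RT; luminescence read. Normalization: DMSO = 0, positive control = 100%.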

Assay [14] has as its target T1, Hexokinase-4 (Homo sapiens) + Glucokinase regulatory protein (Homo sapiens) (UniProt P35557+Q14397). Nature of the assay: qHTS assay for inhibitors of recombinant human GCK-GKRP interaction: Diaphorase-coupled assay (AID 743205). Summed up: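 25 mM Hepes pH 7.6, 5 mM glucose, 0.4 mM ATP, 4 U/ml G6PDH; 10 nM each GST-GCK/FLAG-GKRP. Kinetic fluorescence read, 1/min × 30 min. Normalized: DMSO ± enzyme = max/min.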

In assay [15] the target is T1, Hexokinase-4 (Homo sapiens) + Glucokinase regulatory protein (Homo sapiens). As to the kind of experiment: qHTS assay for inhibitors of recombinant human GCK-GKRP interaction: ADP-Glo assay (AID 743206).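 Also: plate controls were DMSO plus enzyme for no effect and no enzyme for full effect.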 The gist of the method: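 GST-GCK and FLAG-GKRP (15 nM each in the dispensed mix, with 2 uM S6P) react with 0.4 mM ATP and 5 mM glucose (final) in Hepes pH 7.6 for 60 min at room temperature. ADP is measured by ADP-Glo luminescence.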

The target is the same in assay [16]. Nature of the assay: qHTS assay for inhibitors of recombinant human GCK-GKRP interaction: HTRF assay (AID 743207).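 Also: 0% = DMSO with GCK present and -100% = DMSO wells lacking GCK.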 Summed up: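 5 nM GST-GCK + 5 nM FLAG-GKRP + 2 uM S6P, pH 7.1 buffer (25 mM Hepes, 2 mM MgCl2, 25 mM KCl, 1 mM DTT, Tween/BSA); pin-transferred cpd; anti-FLAG XL665/anti-GST K; 60 min RT; HTRF.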

T1 sequence (P35557 whole entry, looked up): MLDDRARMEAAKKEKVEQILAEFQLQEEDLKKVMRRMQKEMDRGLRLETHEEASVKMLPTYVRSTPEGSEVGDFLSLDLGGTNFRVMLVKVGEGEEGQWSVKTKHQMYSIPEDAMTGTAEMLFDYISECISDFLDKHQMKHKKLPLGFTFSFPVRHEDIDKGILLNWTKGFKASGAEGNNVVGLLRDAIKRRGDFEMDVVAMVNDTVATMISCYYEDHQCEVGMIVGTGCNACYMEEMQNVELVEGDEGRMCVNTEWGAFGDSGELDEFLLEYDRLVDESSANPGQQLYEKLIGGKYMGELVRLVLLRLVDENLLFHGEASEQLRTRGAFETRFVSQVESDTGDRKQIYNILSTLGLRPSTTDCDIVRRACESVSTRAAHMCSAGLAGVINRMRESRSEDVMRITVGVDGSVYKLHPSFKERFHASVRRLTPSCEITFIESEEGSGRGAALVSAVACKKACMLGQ
T1 sequence (Q14397 whole entry, looked up): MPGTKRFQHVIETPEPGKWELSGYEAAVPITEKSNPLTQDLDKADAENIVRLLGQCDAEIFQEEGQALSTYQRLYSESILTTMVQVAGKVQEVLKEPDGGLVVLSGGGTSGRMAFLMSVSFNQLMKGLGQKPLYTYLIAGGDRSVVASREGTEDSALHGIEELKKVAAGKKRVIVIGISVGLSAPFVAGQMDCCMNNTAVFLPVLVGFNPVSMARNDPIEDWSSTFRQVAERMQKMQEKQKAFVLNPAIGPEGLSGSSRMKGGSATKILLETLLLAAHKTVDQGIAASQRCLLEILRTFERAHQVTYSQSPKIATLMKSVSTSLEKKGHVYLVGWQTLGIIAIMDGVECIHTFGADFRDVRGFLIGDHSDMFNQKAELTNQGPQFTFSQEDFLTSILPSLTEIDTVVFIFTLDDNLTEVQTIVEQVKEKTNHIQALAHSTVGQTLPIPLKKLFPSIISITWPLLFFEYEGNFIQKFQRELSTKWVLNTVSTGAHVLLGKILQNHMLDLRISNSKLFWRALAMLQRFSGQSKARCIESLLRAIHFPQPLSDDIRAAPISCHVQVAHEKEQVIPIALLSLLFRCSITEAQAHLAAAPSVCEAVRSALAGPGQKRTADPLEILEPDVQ
Arylsulfatase A (Homo sapiens), sequence (P15289 whole entry, looked up): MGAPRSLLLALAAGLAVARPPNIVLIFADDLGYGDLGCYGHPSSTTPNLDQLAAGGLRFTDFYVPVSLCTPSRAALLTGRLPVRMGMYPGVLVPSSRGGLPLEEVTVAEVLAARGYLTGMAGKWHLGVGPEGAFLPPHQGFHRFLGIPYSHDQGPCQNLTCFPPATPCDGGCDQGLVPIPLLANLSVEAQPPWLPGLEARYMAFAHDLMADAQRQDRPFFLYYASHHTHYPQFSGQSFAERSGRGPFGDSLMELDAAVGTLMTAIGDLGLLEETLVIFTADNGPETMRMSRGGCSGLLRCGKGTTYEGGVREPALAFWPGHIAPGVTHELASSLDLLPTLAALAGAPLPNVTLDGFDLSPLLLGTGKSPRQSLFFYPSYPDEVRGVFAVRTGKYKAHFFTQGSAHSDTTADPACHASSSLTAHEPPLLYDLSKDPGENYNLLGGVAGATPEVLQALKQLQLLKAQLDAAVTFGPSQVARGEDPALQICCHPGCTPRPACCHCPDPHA
Tyrosine-protein kinase Yes (Homo sapiens), sequence (P07947 whole entry, looked up): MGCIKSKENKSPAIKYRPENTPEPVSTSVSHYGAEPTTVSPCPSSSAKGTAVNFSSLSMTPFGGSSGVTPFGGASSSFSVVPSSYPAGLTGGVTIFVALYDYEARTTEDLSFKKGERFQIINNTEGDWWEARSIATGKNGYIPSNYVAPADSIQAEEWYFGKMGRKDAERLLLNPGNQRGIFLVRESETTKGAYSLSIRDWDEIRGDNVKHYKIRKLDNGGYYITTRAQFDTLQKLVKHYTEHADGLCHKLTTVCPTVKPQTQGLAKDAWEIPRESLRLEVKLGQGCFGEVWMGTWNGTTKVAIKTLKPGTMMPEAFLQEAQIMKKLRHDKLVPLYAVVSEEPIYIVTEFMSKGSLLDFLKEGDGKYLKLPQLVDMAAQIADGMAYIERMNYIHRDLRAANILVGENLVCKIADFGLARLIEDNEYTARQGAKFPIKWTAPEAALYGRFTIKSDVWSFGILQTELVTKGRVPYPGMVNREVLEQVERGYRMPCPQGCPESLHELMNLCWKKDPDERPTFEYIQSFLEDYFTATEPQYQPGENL
Peroxisome proliferator-activated receptor alpha (Homo sapiens), sequence (Q07869 whole entry, looked up): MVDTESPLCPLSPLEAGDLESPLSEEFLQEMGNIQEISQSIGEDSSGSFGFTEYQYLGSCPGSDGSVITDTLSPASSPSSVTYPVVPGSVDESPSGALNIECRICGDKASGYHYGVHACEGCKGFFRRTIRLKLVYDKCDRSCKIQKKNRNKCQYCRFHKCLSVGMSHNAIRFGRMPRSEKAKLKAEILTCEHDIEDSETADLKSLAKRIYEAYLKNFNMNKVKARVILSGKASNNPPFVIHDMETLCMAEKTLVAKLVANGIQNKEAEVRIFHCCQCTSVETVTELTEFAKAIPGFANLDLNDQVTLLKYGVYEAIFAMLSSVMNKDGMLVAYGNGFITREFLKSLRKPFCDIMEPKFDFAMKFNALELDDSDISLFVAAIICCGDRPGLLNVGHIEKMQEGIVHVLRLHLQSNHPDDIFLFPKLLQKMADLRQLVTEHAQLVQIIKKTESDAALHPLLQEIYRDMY
Nuclear receptor ROR-gamma (Homo sapiens), sequence (P51449 whole entry, looked up): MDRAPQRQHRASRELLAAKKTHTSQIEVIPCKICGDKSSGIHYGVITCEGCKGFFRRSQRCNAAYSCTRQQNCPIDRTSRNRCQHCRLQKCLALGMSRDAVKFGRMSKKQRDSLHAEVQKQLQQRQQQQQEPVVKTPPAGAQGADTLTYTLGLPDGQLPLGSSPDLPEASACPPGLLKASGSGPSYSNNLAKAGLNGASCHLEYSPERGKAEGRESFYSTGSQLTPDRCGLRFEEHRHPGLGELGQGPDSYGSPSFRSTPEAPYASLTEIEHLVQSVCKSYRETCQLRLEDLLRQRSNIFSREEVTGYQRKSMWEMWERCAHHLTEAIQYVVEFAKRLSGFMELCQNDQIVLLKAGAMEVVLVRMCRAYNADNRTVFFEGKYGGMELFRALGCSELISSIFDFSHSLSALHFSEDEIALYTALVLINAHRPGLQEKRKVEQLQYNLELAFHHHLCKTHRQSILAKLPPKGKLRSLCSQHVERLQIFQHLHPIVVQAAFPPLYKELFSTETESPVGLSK
Tumor necrosis factor (Homo sapiens), sequence (P01375 whole entry, looked up): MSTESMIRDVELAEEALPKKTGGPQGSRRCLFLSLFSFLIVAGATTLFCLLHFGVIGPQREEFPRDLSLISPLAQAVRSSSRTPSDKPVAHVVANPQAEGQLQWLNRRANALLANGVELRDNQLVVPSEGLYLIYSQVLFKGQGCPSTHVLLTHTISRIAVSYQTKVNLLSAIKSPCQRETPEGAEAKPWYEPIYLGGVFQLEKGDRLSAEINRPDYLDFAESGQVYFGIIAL

In the case of `S=P(N1CC1)(N1CC1)N1CC1`, the activation in assay [1] was 0.0951%. Also, the max response in assay [2] is -1.18%; in [4] it was 9.1% and 8.65%. The compound was classed as inactive in assay [3].

With `Cc1nnc(C(=O)NC(C)(C)c2nc(C(=O)NCc3ccc(F)cc3)c(O)c(=O)n2C)o1`, the compound was classed as inactive in assay [5] and in assay [6]. Also, the max response in assay [4] was 3.93%.

In the case of `CNC(=O)c1cc(Oc2ccc(NC(=O)Nc3ccc(Cl)c(C(F)(F)F)c3)cc2)ccn1`, in [6], the compound was called inactive. Besides, the max response in [4] was -3.89% and 12.7% and 20%.

Turning to `CC[C@H](C)C(=O)O[C@H]1C[C@@H](C)C=C2C=C[C@H](C)[C@H](CC[C@@H]3C[C@@H](O)CC(=O)O3)[C@H]21`, the Potency result in [7] was “inactive”. The compound was classed as inactive in [8] and in [3]. For the same compound, the activation in assay [1] was -1.02%. For the same compound, the max response in assay [2] was 1.65%; in assay [4], 4.74%. The Potency in assay [9] is 4.73 µM (active).

For the compound `COc1cc([C@@H]2c3cc4c(cc3[C@H](O)[C@H]3COC(=O)[C@H]23)OCO4)cc(OC)c1OC`, the call in [5] and in [6] was inactive.

As for `CCCCOc1ccc(CC(=O)NO)cc1`, the max response in [4] is 1.51%.

Turning to `CO[C@@]12[C@H](COC(N)=O)C3=C(C(=O)C(C)=C(N)C3=O)N1C[C@@H]1N[C@@H]12`, the max response in assay [4] is -9.88%.

On to `O=c1oc2c(O)c(O)cc3c(=O)oc4c(O)c(O)cc1c4c23`, for which the max response in assay [4] was 10.2%.

`CCOC(=O)c1ccc(C#Cc2ccc3c(c2)C(C)(C)CCS3)nc1`: the max response in [4] was 32%.

Turning to `CC(C)C1CCC(C(=O)N[C@H](Cc2ccccc2)C(=O)O)CC1` (stereo partly drawn), the max response in assay [4] was 6.84%.

Take `CC(C)NCC(O)c1ccc(NS(C)(=O)=O)cc1` (stereo not drawn): the outcome in [10], in assay [11], in [12], in [13], in assay [14] and in assay [15] was inactive. Also, in [16], the result was inactive. For the same compound, the max response in assay [4] is -0.473% and -8.06% and 37.8%.

As to `COc1ccc(-c2ccc3cc(C(=O)O)ccc3c2)cc1C12CC3CC(CC(C3)C1)C2`, the max response in [4] is 23.8%.

As to `NC(=O)c1ccc2[nH]ccc2c1`, the compound was classed as inactive in assay [11], in assay [12], in assay [13], in assay [14], in [15] and in assay [16]. Also, in assay [4], the max response was 11.4%.

For the compound `NC(=O)c1cccnc1`, the max response in assay [4] is 0.464%.

On to `CCCc1cc(C(N)=S)ccn1`, for which the max response in assay [4] is 4.17%.

For `CC1(C)[C@H](C(=O)O)N2C(=O)C[C@H]2S1(=O)=O`, the max response in assay [4] was 0.138%.

With `CCCCS(=N)(=O)CCC(N)C(=O)O` (stereo not drawn), the result in assay [10], in [11], in [12], in [13], in assay [14] and in assay [15] was inactive. Also, the result in assay [16] was inactive. In addition, in assay [4], the max response was -16.7%.

In the case of `CN(C)CCc1c[nH]c2ccc(C[C@H]3COC(=O)N3)cc12`, in assay [4], the max response is -7.68%.

For the compound `CCN(C)C(=O)Oc1cccc([C@H](C)N(C)C)c1`, in assay [4], the max response was -3.35%.

Consider `CCC(=O)O[C@]1(C(=O)CCl)[C@@H](C)C[C@H]2[C@@H]3CCC4=CC(=O)C=C[C@]4(C)[C@@]3(F)[C@@H](O)C[C@@]21C`, for which the max response in [4] was 4.44%.

With `CCC(C)(C)c1ccc(CC(C)CN2C[C@@H](C)O[C@@H](C)C2)cc1` (stereo partly drawn), in assay [4], the max response is 21.2%.

`CC(C)(C#N)c1cc(Cn2cncn2)cc(C(C)(C)C#N)c1`: in assay [4], the max response is 7.01%.

With `OCc1ccc(-c2nn(Cc3ccccc3)c3ccccc23)o1`, the result in assay [10], in assay [11], in [12], in assay [13], in assay [14] and in assay [15] was inactive. Besides, the outcome in [16] was inactive. Further, the max response in [4] was -5.09%.
